# HTT-AS act: Primary qHTS for Identification of Small Molecule Activators of Huntingtin-Antisense Promoter Activity; 48,000 tested, 0.24% active; AID 1508624, 2021; HEK293 HTT-AS promoter firefly luciferase reporter, 24 h; response scale: percent change from vehicle, -100% = no light; Potency, µM (highest dose often 57.5 µM), for inactives: at the highest dose activity change, positive = activation, most hits filed as activators; also: nearly all actives have a fitted effect of over 55% in size
#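 Luminescence was read after Dual-Glo reagent and a 10 min room-temperature incubation. Values were normalized to vehicle (0% activity) and zero RLU (-100% activity). Reporter HEK293 cells had been exposed to compounds (up to 57.5 uM final) for 24 h.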
# p53null 39C tox: qHTS Screen for Compounds that Selectively Target Cancer Cells with p53 Mutations: Cytotoxicity of p53 Null Cells at the Nonpermissive Temperature. AID 904, 2007. Potency, µM (series often up to 46.1 µM), for the others: top-dose activity, negative = cell killing, most hits filed as cytotoxic. H1299 p53-null (neo) cells, 39C, ATPlite viability, 24 h. 55,000 tested, 0.97% active;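 also: 0% = DMSO only and -100% = full killing by 100 µM tamoxifen; nearly all actives have a fitted effect of over 50% in size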
#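 Concentration-response (up to 46 uM) was run for 24 h at the nonpermissive 39C on H1299-p53A138V or H1299-neo cells. ATP content was measured with ATPlite luminescence. AC50 values were Hill-modeled after normalizing between DMSO and 100 uM tamoxifen killing.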
# HTT prom inh: Primary qHTS for Identification of Small Molecule Inhibitors of Huntingtin Promoter Activity; HEK293 HTT promoter firefly luciferase reporter, 24 h; Potency, µM (titrated, usually from 57.5 µM), inactives show at the top dose activity change, negative = inhibition, hits mostly inhibitors; 48,000 tested, 0.93% active; also: nearly all actives have a fitted effect of over 50% in size
#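 HEK293 Fluc reporter, 2,500 cells/well, 24 h pre-culture; cpds up to 57.5 uM final, 24 h 37 degrees C; Dual-Glo, 10 min RT; normalized vehicle = 0%, zero RLU = -100%.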
# p53null 32C kill: qHTS Screen for Compounds that Selectively Target Cancer Cells with p53 Mutations: Cytotoxicity of p53 Null Cells at the Permissive Temperature; Potency, µM (series often up to 46.1 µM), inactives show at the highest dose activity change, negative = cytotoxicity, hits mostly cytotoxic; 55,000 tested, 0.62% active; AID 903, 2007; H1299-neo p53 null cells, ATP luminescence, 24 h, 32C;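 also: 0% = DMSO only and -100% = full killing by 100 µM tamoxifen; nearly all actives have a fitted effect of over 55% in size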
#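 Overnight 37C seeding (600 cells/well) of H1299-neo preceded a 24 hr, 32C exposure to compounds up to 46 uM. ATP levels, read by luminescence after 20 min at RT, indicated surviving cells.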
# Numbers without * were called inactive; u = inconclusive; x = not tested or not shown. Compounds with a hit are over-represented: about 1.9% of the library has one in this group of screens. Calls follow the shape of the dose curve; as a rule, active = well fitted curve in the direction sought with a large enough effect; inconclusive = small, poorly fitted or top-dose-only effect, or another doubt; inactive = no such curve, though single readings can be large; an effect the other way counts as inactive or inconclusive. Potency is read from the fitted curve at half-maximal effect.
SMILES,HTT-AS act,p53null 39C tox,HTT prom inh,p53null 32C kill
Cc1ccc(Cl)cc1NC(=O)c1cc(-c2ccc3c(c2)OCCO3)on1,u,u,12%,u
O=S(=O)(Nc1cccc(-c2ccc(N3CCCCC3)nn2)c1)c1ccc(F)cc1F,u,u,-6%,u
O=C(Nc1cccc(F)c1)C1CCN(S(=O)(=O)c2ccc3[nH]c4c(c3c2)CCCCC4)CC1,-42%,37%,25µM*,27%
COc1ccc(C(=O)Nc2noc3ccccc23)cc1,u,6.3µM*,-10%,3.2µM*
CNC(=O)c1ccc(-c2cnc3ncc(Cc4ccc5ncccc5c4)n3n2)cc1F,-3%,x,-11%,x
Cc1ccc2sc(-c3ccc(N)cc3)nc2c1,u,1.6µM*,12%,2µM*
CC1(C)CC(=O)c2sc(NC(=O)c3cccs3)nc2C1,x,1.1µM*,x,2.2µM*
Cc1ccccc1Nc1c(-c2ccc(N3CCOCC3)cc2)nc2cccc(C)n12,27%,u,13%,u
CCOc1ccc(NCc2cccn2-c2nnc(N3CCC(C(=O)NCc4ccccc4Cl)CC3)s2)cc1,-57%,-21%,22µM*,-7%
CCCN(CCC)c1ccc(C2N=C(N)Nc3nc4ccccc4n32)cc1 (stereo unspecified),-44%,3.2µM*,u,u
COc1ccc(CCNC(=O)CCc2c(C)nc3cc(-c4ccccc4)nn3c2C)cc1OC,-82%,-19%,u,4%
FC(F)(F)c1cccc(Nc2nc3nonc3nc2Nc2ccc(Cl)cc2)c1,-94%,13µM*,0.35µM*,u
COc1c(C)cnc(Cn2cnc3c(Cl)nc(N)nc32)c1C,-57%,x,u,x
CC1(O)CC(c2nc(-c3ccc4ccc(-c5ccccc5)nc4c3)c3c(N)nccn23)C1 (stereo unspecified),-21%,x,u,x
CCCN(CCC)C(=O)C(CCC(=O)OCCCN1CCN(CCOC(=O)Cc2c(C)n(C(=O)c3ccc(Cl)cc3)c3ccc(OC)cc23)CC1)NC(=O)c1ccccc1 (stereo unspecified),-26%,x,-17%,x
COc1ccc(Br)cc1CNC(=O)c1ccc2c(c1)nc1n2CCC(C)C1 (stereo unspecified),-5%,-1%,13%,4%
O=C(COc1ccc(F)cc1)NCCc1nc2ccccc2[nH]1,-16%,-12%,-7%,14%
Cc1ccc(OC(=O)c2cc(-c3ccc4c(c3)OCCO4)on2)cc1C,11%,25µM*,0%,u
CN(CCCNC(=O)c1cc2c(Cl)nc3ccccc3c2s1)Cc1ccccc1,-23%,25µM*,-9%,u
CCCCN1C(C(=O)c2ccccc2)=C(OC(C)=O)c2ccccc2S1(=O)=O,-48%,5µM*,u,u
O=C(Nc1cccc(C(F)(F)F)c1)c1cc(-c2ccc(Cl)cc2)on1,-8%,16%,-6%,1%
CC(C)Nc1ncnc2c1cnn2-c1ccccc1,x,u,x,11µM*
Cc1cc(C)c(S(=O)(=O)NCCc2csc3nc(-c4ccc(Cl)cc4)nn23)c(C)c1,-38%,20µM*,u,46%
CCc1ccc(C2=CC(c3c(F)cccc3Cl)n3c(nc4ccccc43)N2)cc1 (stereo unspecified),u,u,-10%,8.9µM*
COc1ccc(C2C=C(c3ccc(Cl)cc3)Nc3nc(-c4ccc(Cl)cc4)nn32)cc1 (stereo unspecified),-92%,-13%,25µM*,2%
SMILES,HTT-AS act,p53null 39C tox,HTT prom inh,p53null 32C kill
O=C(NCc1ccccc1)c1nc(S(=O)(=O)Cc2ccccc2)ncc1Cl,-87%,86%,u,-14%
Cc1nnc(N2CCC(C(=O)NCCc3ccccc3)CC2)c2nn(-c3ccc(Cl)cc3)c(C)c12,-22%,u,-11%,6%
Cc1ccc(Nc2c(-c3ccc(N(C)C)cc3)nc3ccccn23)cc1,2µM*,u,72%,-30%
COc1ccc(Br)cc1CC1C(=O)Nc2ccccc21 (stereo unspecified),-51%,9%,13µM*,4%
CCOc1ccc(NC(=O)c2ccc(F)c(S(=O)(=O)N(CC)Cc3ccccc3)c2)cc1,-40%,-8%,2µM*,41%
CCOC(=O)[C@@](C)(N)Cc1ccc(O)c(O)c1,21%,x,u,x
C#CCC(Cc1cnc2nc(N)nc(N)c2n1)c1ccc(C(=O)N[C@@H](CCC(=O)O)C(=O)O)cc1 (stereo partly specified),19%,x,u,x

# Bioassay records: PubChem, National Center for Advancing Translational Sciences (NCATS)
